Assay outcomes from PubChem BioAssay.
HEK293 tox: Cytotoxic Profiling in HEK 293 Cell Line of Diverse Libraries Using Quantitative High-Throughput Screening | HEK 293 viability, ATP luminescence (CellTiter-Glo), 48-72 h | Potency, µM (doses to about 115 µM), inactives show at the top dose activity change, negative = cytotoxicity, most hits filed as inhibitors | 94,000 compounds, 6.6% hits; also: % is scaled to controls: 0 for no effect and ±100 for the full control effect; nearly all actives have a fitted effect of over 60% in size
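Luminescence from cellular ATP, measured with CellTiter-Glo, indicates HEK 293 viability. Cells plated at 250 cells/well are treated with compound for 48 or 72 hr at 37 degree Celsius before reagent addition.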
Luciferase inh: Firefly luciferase inhibition profiling of diverse chemical library using quantitative high-throughput screening | Luciferin 4-monooxygenase (Photinus pyralis), P08659 | purified P. pyralis luciferase, luminescence, biochemical | Potency, µM (series often up to 115 µM), usual class: inhibitors | 76,000 compounds, 2.5% hits | AID 1347043, 2019; also: % is scaled to controls: 0 for no effect and ±100 for the full control effect; nearly all actives have a fitted effect of over 65% in size
Target sequence (P08659 whole entry, looked up): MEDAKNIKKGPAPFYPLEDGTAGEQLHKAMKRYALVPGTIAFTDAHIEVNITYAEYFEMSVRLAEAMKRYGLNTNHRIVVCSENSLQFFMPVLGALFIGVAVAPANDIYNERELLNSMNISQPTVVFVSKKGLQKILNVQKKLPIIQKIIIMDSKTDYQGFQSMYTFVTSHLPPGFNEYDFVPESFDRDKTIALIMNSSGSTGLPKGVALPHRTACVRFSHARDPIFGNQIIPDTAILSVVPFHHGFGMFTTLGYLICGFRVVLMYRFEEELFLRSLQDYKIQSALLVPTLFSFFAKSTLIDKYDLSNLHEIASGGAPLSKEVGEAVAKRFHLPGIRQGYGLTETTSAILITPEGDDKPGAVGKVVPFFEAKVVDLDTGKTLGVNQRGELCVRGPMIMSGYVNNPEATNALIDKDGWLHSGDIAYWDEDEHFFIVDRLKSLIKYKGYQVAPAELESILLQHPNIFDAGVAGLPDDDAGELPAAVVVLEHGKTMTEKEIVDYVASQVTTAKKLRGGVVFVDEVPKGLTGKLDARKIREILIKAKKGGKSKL
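Biochemical qHTS: compound (6-point titration) added to 10uM D-luciferin plus 10uM ATP in Tris acetate pH 7.5 buffer with Mg, Tween-20 and BSA, then purified enzyme at 10nM; light output imaged.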
hNpr1 antagonist: Natriuretic polypeptide receptor (hNpr1) antagonism - Primary qHTS | Atrial natriuretic peptide receptor 1 (Homo sapiens), P16066 | HEK293 hNpr1 GloSensor cGMP, ANP-stimulated luminescence | Potency, µM (titrated, usually from 46.3 µM), for inactives: at the top dose activity change, negative = inhibition, hits mostly inhibitors | 76,000 compounds, 1.6% hits; calls by dose curve; also: % is scaled to controls: 0 for no effect and ±100 for the full control effect; nearly all actives have a fitted effect of over 60% in size
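HEK293 cells stably expressing human Npr1 and cGMP GloSensor pGS-40F, loaded 2 h with 2% GloSensor reagent, given compound 30 min at room temperature. Luminescence read before and 20 min after 0.1 nM hNppA.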
3T3 cytotox: Cytotoxic Profiling in NIH 3T3 Cell Line of Diverse Libraries Using Quantitative High-Throughput Screening. NIH 3T3 viability, CellTiter-Glo ATP luminescence, 48-72 h. Potency, µM (top dose mostly 96.7 µM), without a hit: top-dose activity change, negative = cytotoxicity, usual class: inhibitors. 94,000 compounds, 4.3% hits. AID 1345082, 2018; also: % is scaled to controls: 0 for no effect and ±100 for the full control effect; nearly all actives have a fitted effect of over 55% in size
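ATP-dependent luminescence (CellTiter-Glo) served as the viability signal for NIH 3T3 cells treated with compound for 48 or 72 hr at 37 °C.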
HEK293 viab: GF-AFC viability counterscreen for inhibitors of alpha-synuclein gene (SNCA) expression; HEK-293-SNCA-luc viability, GF-AFC fluorescence, 24 h; Potency, µM (highest dose often 57.1 µM), without a hit: at the highest dose activity change, negative = cytotoxicity, hits mostly cytotoxic; 150,000 compounds, 0.12% hits; AID 1671193, 2021;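 also: 0% = DMSO-treated cells and -100% = medium-only wells without cells; nearly all actives have a fitted effect of over 30% in size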
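Cytotoxicity counterscreen: after 24 h compound treatment of genome-edited SNCA-luciferase HEK-293 cells, live-cell protease substrate GF-AFC read by fluorescence after 30 min; activity scaled between DMSO (0%) and medium-only (-100%), curves Hill-fitted.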
SNCA expr inh: Primary qHTS assay for inhibitors of alpha-synuclein gene (SNCA) expression | HEK-293 SNCA-luciferase knock-in, luminescence, 24 h | Potency, µM (highest dose often 57.2 µM), inactives show top-dose activity change, negative = inhibition, most hits filed as inhibitors | 140,000 compounds, 0.17% hits | AID 1671194, 2021;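 also: plate controls were DMSO cells for no effect and cell-free wells for full effect; nearly all actives have a fitted effect of over 45% in size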
NPR1 antag cnf: Natriuretic polypeptide receptor (hNpr1) antagonism - Confirmation; shares compounds with hNpr1 antagonist; 1,400 compounds, 76% hits; HEK293 hNpr1 cGMP GloSensor luminescence, ANP-stimulated; Potency, µM (doses to about 57.6 µM), for inactives: at the top dose activity change, negative = inhibition, usual class: inhibitors; AID 1347044, 2019; calls by dose curve; also: nearly all actives have a fitted effect of over 70% in size
NPR2 antag: Natriuretic polypeptide receptor (hNpr2) antagonism - Subtype selectivity assay. AID 1347046, 2019. HEK293 hNpr2 GloSensor cGMP luminescence, CNP-stimulated. 1,400 compounds, 67% hits. shares compounds with hNpr1 antagonist. Potency, µM (doses to about 57.6 µM), inactives show at the highest dose activity change, negative = inhibition, hits mostly inhibitors; calls by dose curve; also: nearly all actives have a fitted effect of over 70% in size
FLuc counter: Natriuretic polypeptide receptor (hNpr1) antagonism - Confirmation firefly luciferase (FLuc) inhibition counterscreen | shares compounds with hNpr1 antagonist | purified FLuc enzyme, luminescence, Km substrate | Potency, µM (top dose mostly 57.6 µM), for inactives: top-dose activity change, negative = inhibition, usual class: inhibitors | 1,400 compounds, 0.7% hits | AID 1347047, 2019; also: 0% is about no effect
GloSensor cGMP: Natriuretic polypeptide receptor (hNpr1) antagonism - Counterscreen GloSensor control cell line; Potency, µM (series often up to 57.6 µM), without a hit: top-dose activity change, negative = inhibition, hits mostly inhibitors; 1,400 compounds, 69% hits; shares compounds with hNpr1 antagonist; HEK293 GloSensor cGMP, SNP-stimulated, luminescence; calls by dose curve; also: % is scaled to controls: 0 for no effect and ±100 for the full control effect; nearly all actives have a fitted effect of over 70% in size
* = called active by the depositor; i = inactive; ? = inconclusive; . = not tested or not shown; [ ] = dose if it differs, or a comment. Rows were chosen to be rich in hits. Some 7.2% of all compounds tested hit in one or more screens of this group. Unless noted, calls follow the shape of the dose curve; as a rule, active = well fitted curve in the direction sought with a large enough effect; inconclusive = small, poorly fitted or top-dose-only effect, or another doubt; inactive = no such curve, though single readings can be large; an effect the other way counts as inactive or inconclusive. Potency is read from the fitted curve at half-maximal effect.

SMILES	HEK293 tox	Luciferase inh	hNpr1 antagonist	3T3 cytotox	HEK293 viab	SNCA expr inh	NPR1 antag cnf	NPR2 antag	FLuc counter	GloSensor cGMP
Cc1ccc(-c2noc(CCCC(=O)N3CCC(CCOc4ccccc4F)C3)n2)cc1 (configuration not stated)	?	i	4.5µM*	?	-3%	-21%	17µM*	19µM*	-3%	15µM*
CCOc1ccc(CC(=O)N2CCC(Cc3nc(-c4ccc(F)cc4)no3)CC2)cc1	?	i	6.3µM*	?	-11%	?	5.4µM*	6.1µM*	6%	4.8µM*
COc1ccc(C(=O)N2CCN(c3cc(-c4ccc(Cl)cc4)[nH]n3)CC2)cc1	35µM*	i	8.9µM*	7.1µM*	-9%	-11%	15µM*	17µM*	-1%	11µM*
CCNC(=O)NCCc1ncc(C)n1Cc1ccc(F)cc1	-25%	i	4%	-13%	10%	5%	.	.	.	.
Cc1ccc(-c2nc(C(=O)N3CCN(c4cccc(C)c4C)CC3)no2)cc1	?	i	1%	?	6%	-27%	.	.	.	.
O=C(Nc1nccs1)[C@@H]1C[C@@H](c2ccc(F)cc2)N(CCOc2ccccc2)C1	?	i	?	?	?	?	35µM*	?	4%[86.2 µM]	?
O=C(c1cc(Cl)ccc1F)N1CCN(C(=O)c2nnn3c2COC(c2ccccc2)C3)CC1 (configuration not stated)	?	i	?	-27%	-10%	3%	24µM*	?	0%	?
CCCc1ccc(S(=O)(=O)NC2CCN(c3ccc(=O)n(CC4CC4)n3)CC2)cc1	?	i	10µM*	?	-6%	?	12µM*	15µM*	-1%	14µM*
O=C(C1CC1)N1CCC(n2cc(-c3nc(-c4ccccc4)no3)nn2)CC1	?	i	?	?	9%	42%	?	?	-22%	?
CC(=O)Nc1ccc(S(=O)(=O)N[C@H]2CO[C@H]3[C@@H]2OC[C@H]3OC(=O)Nc2cccc3ccccc23)cc1	-20%	i	-28%	?	1%	?	-3%	-2%	-3%	-1%
O=C(CC1CCCCC1)N1CCC(Cc2nc(-c3ccc(F)cc3)no2)CC1	?	i	4µM*	?	-2%	-21%	4.8µM*	5.4µM*	-1%	4.8µM*
C(=C\c1ccccc1)/CN1CCN(Cc2nc(COc3ccccc3)no2)CC1	?	i	-25%	?	-2%	-9%	?	-22%	2%	?
COc1ccc(-c2cc(C(=O)NCC(F)(F)F)nn3cnnc23)cc1	-26%	.	.	?	-5%	3%	.	.	.	.
COc1ccc(CC(=O)NC2CCN(c3cc(-c4ccc(Cl)cc4)[nH]n3)C2)cc1OC (configuration not stated)	?	i	10µM*	?	-11%	-17%	19µM*	22µM*	-2%	11µM*
O=c1[nH]c(N2CCOCC2)nc2c1CCN(Cc1ccccc1Br)CC2	-5%	i	1%	2%	1%	-7%	.	.	.	.
Nc1nc(C2CC(N)C2)cc(N2CCN(C3CCCC3)C(=O)C2)n1 (configuration not stated)	-3%	i	1%	-1%	-8%	-22%	.	.	.	.
COc1ccc(NC(=O)Cn2c(N(C)Cc3ccccc3)nc(C)cc2=O)cc1	45µM*	i	11µM*	?	-26%	?	19µM*	?	-2%	15µM*
O=C1N[C@H](CC(=O)N2CCN(c3ccc(C(F)(F)F)cn3)CC2)C(=O)Nc2ccccc21	?	i	?	-15%	2%	?	?	?	-1%	?
CC(C)n1cc2cc(C(=O)NC3CCCCCC3)sc2c1	?	i	-14%	?	4%	64%	.	.	.	.
CS(=O)(=O)N[C@H]1CO[C@H]2[C@@H]1OC[C@@H]2Nc1nccc(-c2cccc(F)c2)n1	-21%[172 µM]	i	0%[70.6 µM]	-42%[174 µM]	-3%[87.6 µM]	20%[87.6 µM]	.	.	.	.
CN1C(=O)c2ccccc2CC12CCCN(C(=O)c1ccc(Cl)cc1)C2 (configuration not stated)	-7%	.	.	?	-15%	0%	.	.	.	.
Cc1ccc(CN2CCN(C(=O)c3ccc4c(c3)C(O)CCCCCN4C)CC2)cc1 (configuration not stated)	40µM*	i	11µM*	?	-3%	11%	22µM*	19µM*	1%	17µM*
COc1ccc(C(=O)N2CCC3(CC2)N=C(c2cccc(Br)c2)NO3)cc1F	?	i	?	?	-4%	9%	?	?	6%	27µM*
O=C(N1CCC(n2cc(-c3nc(-c4ccccc4)no3)nn2)CC1)C1(c2ccccc2)CC1	32µM*	i	13µM*	?	-14%	74%	24µM*	27µM*	-19%	24µM*
